6 molecules from PubChem BioAssay AID2015 (National Center for Advancing Translational Sciences (NCATS), 2009) can be followed below.

Some of the results follow. Inconclusive results are not listed. Unmarked numbers belong to inactive results. The source made the active and inactive calls. Calls come from the whole dose curve; as a rule, active = well fitted inhibition curve with a large enough effect; inconclusive = small, poorly fitted or top-dose-only effect; inactive = flat fitted curve, though single readings scatter.

Chain of Galactokinase (Homo sapiens) (P51570 whole entry, looked up): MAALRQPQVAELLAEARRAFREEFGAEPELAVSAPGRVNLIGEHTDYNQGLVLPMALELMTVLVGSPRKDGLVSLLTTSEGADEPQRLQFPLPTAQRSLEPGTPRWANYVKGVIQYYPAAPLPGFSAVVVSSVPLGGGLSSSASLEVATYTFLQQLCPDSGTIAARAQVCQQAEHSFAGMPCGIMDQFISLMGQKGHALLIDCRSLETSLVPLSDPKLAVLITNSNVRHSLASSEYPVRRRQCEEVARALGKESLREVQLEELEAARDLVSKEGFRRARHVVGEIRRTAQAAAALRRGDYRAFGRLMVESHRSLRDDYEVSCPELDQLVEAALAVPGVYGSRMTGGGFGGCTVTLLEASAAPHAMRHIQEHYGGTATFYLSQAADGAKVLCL

This assay addresses Galactokinase (Homo sapiens) (UniProt P51570). In words: Confirmation Assay for Inhibitors of Human Galactokinase (GALK). Conditions: purified GALK, Kinase-Glo ATP depletion luminescence; series mostly up to 115 µM; activity, negative = inhibition: at the top concentration. An excerpt:
NIH Molecular Libraries Probe Production Centers Network [MLPCN] NIH Chemical Genomics Center [NCGC] MLPCN Grant: R03 MH085689-01 Assay Submitter (PI): Kent Lai (University of Utah School of Medicine, 50 N Mario Capecchi Drive, Salt Lake City, UT 84132) NCGC Assay Overview Inherited deficiency of galactose-1-phosphate uridyltransferase (GALT) can result in a potentially lethal disorder called Classic Galactosemia (OMIM 230400). Several lines of evidence indicate that an elevated level of galactose-1-phosphate (gal-1-p), the product of galactokinase (GALK), is a major, if not sole, pathogenic mechanism in patients with classic galactosemia. Therefore, finding inhibitors of GALK is a potential novel therapy for this inherent metabolic disease and is the long term goal of this project. Active compounds observed in the qHTS GALK assay (AID: 1868) were cherry picked and re-screened for validation. GALK (provided by Kent Lai) was assayed using ATP and D-(+)-Galactose (Sigma-Aldrich cat# G0750) as substrates. Promega Kinase-Glo Plus (cat# V3774) technology was used to detect the residual ATP following kinetic reaction. Briefly, the Kinase-Glo Plus contains Ultra-Glo [1] luciferase and D-luciferin which generates a bioluminescence signal from the remaining ATP. Kinase reactions with and without GALK were used as negative and positive controls together with Protein Tyrosine Phosphatase CD45 inhibitor (EMD Bioscience cat# 540215) which is shown to inhibit GALK activity.
NCGC Assay Protocol Summary: Three uL/well of ATP-buffer solution (35 uM ATP, 20mM HEPES pH8.0, 5 mM MgCl2, 60 mM NaCl, 1 mM DTT, 0.01% BSA final concentration) was dispensed into 1536-well, assay plates (Greiner, solid white medium-binding plates) with Aurora Discovery BioRAPTR Flying Reagent Dispenser (FRD; Beckton-Dickenson). Compound and control solution (23 nL) was transferred to the assay plate using the Kalypsys 1536-pin tool apparatus. One uL/well GALK-galactose solution (5 nM GALK, 100 uM galactose, 20 mM HEPES pH8.0, 5 mM MgCl2, 60 mM NaCl, 1 mM DTT, 0.01% BSA final concentration) was then added using the FRD yielding a total kinase reaction volume of 4 uL/ well. After 1 hour of room temperature incubation, 4 uL Kinase-Glo Plus reagent was added for a final assay volume of 8 uL/well. Luminescence was detected with the ViewLux plate reader (Perkin Elmer, Waltham, MA) after 2 min incubation using a 1 sec exposure time and 2x binning.
In general terms: Kinase-Glo reads ATP consumption through a luciferase reaction.
As for `CCS(=O)(=O)C1=NSC2=NC(=O)/C(=C\c3ccc(OS(=O)(=O)c4ccccc4)cc3)C(=N)N21`, the Potency was 26.6 µM (active).

As for `N#C/C(=C(/O)Cc1cccc2ccccc12)c1nc2ccccc2s1`, the Potency is 33.5 µM (active).

As to `COc1cccc2cc(-c3cc(=O)oc4cc(C)c(O)cc34)oc12`, the “activity, negative = inhibition” value was -8.9%.

On to `N#Cc1c(N2CCCCC2)nc(N)c2c(N)nc(SCC(=O)O)cc12`, for which the Potency is 21.1 µM (active).

Take `Oc1c(Cl)cc(Cl)c(Cl)c1Cc1c(O)c(Cl)cc(Cl)c1Cl`: the Potency is 21.1 µM (active).

As to `CCOC(=O)c1c(C)[nH]c2c1-c1ccccc1C(=O)C2=O`, the Potency is 1.68 µM (active).
